Experimental data: the supplement of paper PMC8728848
Only a selection was taken, and the strongest signals are over-represented in it overall.

Experiments:
Experiment in all cases: glycan array binding signal (z-score within array); higher = stronger binding
Settings in all cases: glycan notation: IUPAC condensed, linker removed
Fuc(a1-2)Gal = biological target: Fuc(a1-2)Gal
How it was run: (§1)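 Glycan array binding is given as a within-array Z-score, which can be read as non-binding when negative. The arrays, 3228 of them, came from the Consortium for Functional Glycomics database and were retained only where the protein sequence was available. Z-scores were averaged across arrays of the same protein sequence at different concentrations or buffers and across linkers.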

[1] = biological target: Fuc(a1-2)Gal(b1-3)GlcNAc(b1-3)[Fuc(a1-2)Gal(b1-3)GlcNAc(b1-6)]GalNAc
How it was run: as §1

[2] = biological target: Fuc(a1-2)Gal(b1-3)GlcNAc6S
How it was run: as §1

[3] = biological target: Fuc(a1-2)Gal(b1-4)GlcNAc(b1-2)Man(a1-3)[Fuc(a1-2)Gal(b1-4)GlcNAc(b1-2)Man(a1-6)]Man(b1-4)GlcNAc(b1-4)[Fuc(a1-6)]GlcNAc
How it was run: as §1

[4] = biological target: Fuc(a1-2)Gal(b1-4)GlcNAc(b1-3)GalNAc
How it was run: as §1

[5] = biological target: Fuc(a1-2)Gal(b1-4)GlcNAc(b1-3)[Fuc(a1-2)Gal(b1-4)GlcNAc(b1-6)]GalNAc
How it was run: as §1

[6] = biological target: Fuc(a1-2)[Gal(a1-3)]Gal(b1-3)GalNAc
How it was run: as §1

[7] = biological target: Fuc(a1-2)[Gal(a1-3)]Gal(b1-3)GlcNAc
How it was run: as §1

[8] = biological target: Fuc(a1-2)[Gal(a1-3)]Gal(b1-4)Glc
How it was run: as §1

[9] = biological target: Fuc(a1-2)[Gal(a1-3)]Gal(b1-4)GlcNAc(b1-3)GalNAc
How it was run: as §1

[10] = biological target: Fuc(a1-2)[GalNAc(a1-3)]Gal
How it was run: as §1

[11] = biological target: Fuc(a1-2)[GalNAc(a1-3)]Gal(b1-3)GlcNAc
How it was run: as §1

[12] = biological target: Fuc(a1-2)[GalNAc(a1-3)]Gal(b1-3)GlcNAc(b1-2)Man(a1-3)[Fuc(a1-2)[GalNAc(a1-3)]Gal(b1-3)GlcNAc(b1-2)Man(a1-6)]Man(b1-4)GlcNAc(b1-4)GlcNAc
How it was run: as §1

[13] = biological target: Fuc(a1-2)[GalNAc(a1-3)]Gal(b1-3)GlcNAc(b1-6)GalNAc
How it was run: as §1

[14] = biological target: Fuc(a1-2)[GalNAc(a1-3)]Gal(b1-4)Glc
How it was run: as §1

[15] = biological target: Gal(a1-4)Gal(b1-4)GlcNAc(b1-2)Man(a1-3)[Gal(a1-4)Gal(b1-4)GlcNAc(b1-2)Man(a1-6)]Man(b1-4)GlcNAc(b1-4)GlcNAc
How it was run: as §1

Gal(b1-2)Gal = biological target: Gal(b1-2)Gal
How it was run: as §1

Gal(b1-3)Gal = biological target: Gal(b1-3)Gal
How it was run: as §1

[16] = biological target: Gal(b1-3)GalNAc(a1-3)[Fuc(a1-2)]Gal(b1-4)Glc
How it was run: as §1

[17] = biological target: Gal(b1-3)GalNAc(a1-3)[Fuc(a1-2)]Gal(b1-4)GlcNAc
How it was run: as §1

[18] = biological target: Gal(b1-3)[Fuc(a1-4)]GlcNAc(b1-2)Man(a1-3)[Gal(b1-3)[Fuc(a1-4)]GlcNAc(b1-2)Man(a1-6)]Man(b1-4)GlcNAc(b1-4)[Fuc(a1-6)]GlcNAc
How it was run: as §1

[19] = biological target: Gal(b1-3)[Fuc(a1-4)]GlcNAc(b1-6)GalNAc
How it was run: as §1

[20] = biological target: Gal(b1-4)GalNAc(a1-3)[Fuc(a1-2)]Gal(b1-4)GlcNAc
How it was run: as §1

[21] = biological target: Gal(b1-4)GlcNAc(a1-6)Gal(b1-4)GlcNAc
How it was run: as §1

[22] = biological target: Gal(b1-4)GlcNAc(b1-3)Gal(b1-4)Glc
How it was run: as §1

[23] = biological target: Gal(b1-4)GlcNAc(b1-3)Gal(b1-4)[Fuc(a1-3)GlcNAc(b1-6)]Gal(b1-4)Glc
How it was run: as §1

[24] = biological target: Gal(b1-4)GlcNAc(b1-6)[Gal(b1-3)]GalNAc
How it was run: as §1

Gal3S(b1-4)GlcNAc = biological target: Gal3S(b1-4)GlcNAc
How it was run: as §1

GalNAc(b1-3)GalNAc = biological target: GalNAc(b1-3)GalNAc
How it was run: as §1

GalNAc(b1-4)Gal(b1-4)Glc = biological target: GalNAc(b1-4)Gal(b1-4)Glc
How it was run: as §1

GalNAc(b1-4)GlcNAc = biological target: GalNAc(b1-4)GlcNAc
How it was run: as §1

Kdn(a2-3)Gal(b1-4)Glc = biological target: Kdn(a2-3)Gal(b1-4)Glc
How it was run: as §1

[25] = biological target: Man(a1-2)Man(a1-3)[Man(a1-2)Man(a1-6)]Man(a1-6)[Man(a1-2)Man(a1-2)Man(a1-3)]Man(b1-4)GlcNAc(b1-4)GlcNAc
How it was run: as §1

[26] = biological target: Neu5Ac(a2-3)Gal(b1-3)GlcNAc(b1-3)Gal(b1-3)GlcNAc
How it was run: as §1

[27] = biological target: Neu5Ac(a2-3)Gal(b1-4)GlcNAc(b1-2)Man
How it was run: as §1

[28] = biological target: Neu5Ac(a2-3)Gal(b1-4)[Fuc(a1-3)]GlcNAc(b1-3)Gal(b1-4)[Fuc(a1-3)]GlcNAc(b1-3)Gal(b1-4)[Fuc(a1-3)]GlcNAc
How it was run: as §1

[29] = biological target: Neu5Ac(a2-3)[GalNAc(b1-4)]Gal(b1-4)GlcNAc(b1-3)GalNAc
How it was run: as §1

[30] = biological target: Neu5Ac(a2-6)Gal(b1-4)GlcNAc(b1-2)Man(a1-3)[Neu5Ac(a2-6)Gal(b1-4)GlcNAc(b1-2)Man(a1-6)]Man(b1-4)GlcNAc(b1-4)GlcNAc
How it was run: as §1

[31] = biological target: Neu5Ac(a2-6)Gal(b1-4)GlcNAc(b1-2)Man(a1-6)[Man(a1-3)]Man(b1-4)GlcNAc(b1-4)GlcNAc
How it was run: as §1

[32] = biological target: Neu5Ac(a2-6)GlcNAc(b1-4)GlcNAc
How it was run: as §1

Neu5Ac(a2-8)Neu5Ac = biological target: Neu5Ac(a2-8)Neu5Ac
How it was run: as §1

Neu5Ac(b2-6)GalNAc = biological target: Neu5Ac(b2-6)GalNAc
How it was run: as §1

[33] = biological target: Neu5Ac9Ac(a2-3)Gal(b1-4)GlcNAc
How it was run: as §1

B1: Gal 4 (Homo sapiens), Q8K419 (protein)
chain: MAYVPAPGYQPTYNPTLPYKRPIPGGLSVGMSVYIQGMAKENMRRFHVNFAVGQDDGADVAFHFNPRFDGWDKVVFNTMQSGQWGKEEKKKSMPFQKGKHFELVFMVMPEHYKVVVNGNSFYEYGHRLPVQMVTHLQVDGDLELQSINFLGGQPAAAPYPGAMTIPAYPAGSPGYNPPQMNTLPVMTGPPVFNPRVPYVGALQGGLTVRRTIIIKGYVLPTARNFVINFKVGSSGDIALHLNPRIGDSVVRNSFMNGSWGAEERKVAYNPFGPGQFFDLSIRCGMDRFKVFANGQHLFDFSHRFQAFQMVDTLEINGDITLSYVQI
glycan array binding signal (z-score) (Fuc(a1-2)Gal): -0.2 | glycan array binding signal (z-score) [1]: -0.088 | glycan array binding signal (z-score) [2]: 1.3 | glycan array binding signal (z-score) [3]: -0.202 | glycan array binding signal (z-score) [4]: -0.199 | glycan array binding signal (z-score) [5]: -0.189 | glycan array binding signal (z-score) [6]: 0.833 | glycan array binding signal (z-score) [7]: 2.91 | glycan array binding signal (z-score) [8]: 3.5 | glycan array binding signal (z-score) [9]: -0.006 | glycan array binding signal (z-score) [10]: -0.2 | glycan array binding signal (z-score) [11]: 4.09 | glycan array binding signal (z-score) [12]: 1.51 | glycan array binding signal (z-score) [13]: 1.99 | glycan array binding signal (z-score) [14]: 9.63 | glycan array binding signal (z-score) [15]: -0.194 | glycan array binding signal (z-score) (Gal(b1-2)Gal): -0.201 | glycan array binding signal (z-score) (Gal(b1-3)Gal): 0.459 | glycan array binding signal (z-score) [16]: 13.2 | glycan array binding signal (z-score) [17]: 2.3 | glycan array binding signal (z-score) [18]: -0.174 | glycan array binding signal (z-score) [19]: -0.193 | glycan array binding signal (z-score) [20]: 2.3 | glycan array binding signal (z-score) [21]: -0.188 | glycan array binding signal (z-score) [22]: 1.11 | glycan array binding signal (z-score) [23]: -0.185 | glycan array binding signal (z-score) [24]: -0.059 | glycan array binding signal (z-score) (Gal3S(b1-4)GlcNAc): -0.136 | glycan array binding signal (z-score) (GalNAc(b1-3)GalNAc): -0.182 | glycan array binding signal (z-score) (GalNAc(b1-4)Gal(b1-4)Glc): -0.211 | glycan array binding signal (z-score) (GalNAc(b1-4)GlcNAc): -0.18 | glycan array binding signal (z-score) (Kdn(a2-3)Gal(b1-4)Glc): -0.243 | glycan array binding signal (z-score) [25]: -0.178 | glycan array binding signal (z-score) [26]: 0.182 | glycan array binding signal (z-score) [27]: -0.197 | glycan array binding signal (z-score) [28]: -0.198 | glycan array binding signal (z-score) [29]: -0.147 | glycan array binding signal (z-score) [30]: -0.187 | glycan array binding signal (z-score) [31]: -0.204 | glycan array binding signal (z-score) [32]: -0.205 | glycan array binding signal (z-score) (Neu5Ac(a2-8)Neu5Ac): -0.203 | glycan array binding signal (z-score) (Neu5Ac(b2-6)GalNAc): -0.196 | glycan array binding signal (z-score) [33]: -0.189
